Source: PubChem BioAssay
Sampled rows, rich in hits. Any-hit rate of the full collection: about 1.2%.
GALR2 blocker – GALR2 antagonists in receptor-expressing cells, primary screen; Galanin receptor type 2 (Homo sapiens), O43603; antagonist mode; inhibition, % at 4 µM; 140,000 compounds, 0.39% hits; in the data active means inhibition above about 27%;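 further: cells stimulated with galanin 1-16 at roughly its EC80; 0% = agonist challenge control and 100% = basal control without agonist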
GALR2 agonist – GALR2 receptor agonists, primary screen, cell-based; Galanin receptor type 2 (Homo sapiens), O43603; GALR2-expressing cells, agonist activation read-out; activation, % (concentration not given with the values); 140,000 compounds, 0.48% hits; AID 803, 2007; in the data active means activation above about 5%, passing the limit was not always enough;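 further: 0% = vehicle buffer wells and 100% = reference agonist at full effect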
S1P2 antag – human S1P2 receptor antagonists, primary screen, cell-based; inhibition, % at 5 µM; AID 736, 2007; cell-based S1P2 antagonist assay, inhibition at 5 uM; 97,000 compounds, 0.21% hits; in the data active means inhibition above about 45%;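 further: CRE beta-lactamase reporter cells expressing human S1P2 stimulated with S1P; 0% = agonist at EC80 alone and 100% = agonist plus reference antagonist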
Target sequence (O95136 whole entry, looked up): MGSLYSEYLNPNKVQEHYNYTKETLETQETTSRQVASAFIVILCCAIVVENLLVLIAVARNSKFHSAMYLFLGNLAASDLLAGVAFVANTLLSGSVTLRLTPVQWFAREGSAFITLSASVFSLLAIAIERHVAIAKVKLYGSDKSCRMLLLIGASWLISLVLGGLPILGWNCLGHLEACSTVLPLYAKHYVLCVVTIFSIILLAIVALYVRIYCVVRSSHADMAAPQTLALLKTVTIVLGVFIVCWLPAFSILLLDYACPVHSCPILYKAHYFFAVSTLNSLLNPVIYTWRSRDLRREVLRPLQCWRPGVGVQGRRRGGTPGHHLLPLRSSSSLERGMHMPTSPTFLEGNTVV
S1P2 ag – S1P2 receptor agonists, primary screen, cell-based; Sphingosine 1-phosphate receptor 2 (Homo sapiens), O95136; S1P2-expressing cell line, agonist reporter read-out; activation, % at 4.5 µM; 97,000 compounds, 0.46% hits; in the data active means activation above about 16%;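 further: 0% = vehicle low control and 100% = maximal reference agonist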
GALR2 ag confirm – GALR2 agonists, retest of hits, confirmation, cell-based | shares compounds with GALR2 agonist | AID 864, 2007 | GALR2-expressing cells, agonist activation | activation, % at 5.6 µM | 460 compounds, 10% hits; in the data active means activation above about 8.4%;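 further: 0% = buffer-only vehicle wells and 100% = full reference agonist response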
BLA activ ctr – activators of NFAT-driven beta-lactamase reporter, confirmation, counter-screen for GALR2 agonist project, CHO NFAT-bla cells, FRET readout | shares compounds with GALR2 agonist | beta-lactamase FRET activation | activation, % at 5.6 µM | 460 compounds, 10% hits;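 active means activation above the screen-wide mean activation plus 3 SD, cut at about 8% in these data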;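 further: 0% = DMSO with PBS wells and 100% = thapsigargin positive control wells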
* = called active by the depositor; nt = no result given.

SMILES	GALR2 blocker	GALR2 agonist	S1P2 antag	S1P2 ag	GALR2 ag confirm	BLA activ ctr
Cc1ccc2nc(SCC(=O)N(CC(C)C)c3c(N)n(CC(C)C)c(=O)[nH]c3=O)[nH]c2c1	-6	40*	-14	3	-1	-2
COCCN1C=C(C(=O)OC)C(c2ccccc2C(F)(F)F)C(C(=O)OC)=C1	-2	18*	-15	11	2	6
Nc1nnc(SCC(=O)c2ccccc2)s1	0	-2	-11	-5	nt	nt
CCOC(=O)c1sc(NC(=O)c2cc(-c3ccccc3C)nc3ccccc23)c(C#N)c1C	-12	-1	-19	-5	nt	nt
COc1ccc(C(=O)N=c2c(C#N)cc3c(=O)n4cccc(C)c4nc3n2Cc2ccco2)cc1	-8	3	-12	1	nt	nt
CCOC(=O)C1CCN(C(=O)c2cnn3c(C)cc(C)nc23)CC1	6	-2	10	-4	nt	nt
Cc1cc2c(c(=O)n1C)C(Cc1ccccc1)C(C#N)=C(N)O2 (configuration not stated)	11	-1	13	0	nt	nt
COC(=O)C(NC(=O)c1ccc(Cl)cc1)(Nc1nc(C)cs1)C(F)(F)F (configuration not stated)	1	-5	-1	-9	nt	nt
Nc1c(C(=O)NCC2CCCO2)sc(=S)n1-c1ccccc1 (configuration not stated)	8	10	-8	-2	-1	-2
CC(/C=N/NC(=O)c1n[nH]c2c1CCC2)=C\c1ccccc1	21	2	0	-3	nt	nt
CCOc1ccc(Nc2nc(Cc3nnc(SCC(=O)c4ccc(C)c(C)c4)o3)cs2)cc1	5	19*	5	-4	-1	0
Oc1ccc(/C=C/c2nc(-c3ccccc3O)n(-c3ccccc3)n2)cc1	19	-2	4	0	nt	nt
Nc1c(C(=O)c2ccccc2)sc2snc(SCC(=O)c3ccccc3)c12	0	79*	15	-8	-2	-3
O=c1[nH]c(/C=C/c2ccccc2OC(F)F)nc2c1cnn2-c1ccccc1	-11	15*	nt	nt	8.8*	4
CCc1cc(=O)oc2cc(OCC(=O)N(CC)CC)c(Cl)cc12	-3	-3	5	-1	nt	nt
Cc1ccc2nc(-c3ccccc3Cl)cc(C(=O)Nc3cc(C)on3)c2c1	-5	17*	3	-1	0	0
Cc1cc(NC(=O)C23CCC(C)(c4nc5cc(Cl)c(Cl)cc5nc42)C3(C)C)no1 (configuration not stated)	12	-2	-3	0	nt	nt
O=C(N/N=C/c1c(F)cccc1Cl)c1ccc(Cn2cc(Br)cn2)o1	14	40*	nt	nt	-1	-3
CCOC(=O)c1sc(Nc2ccccc2)nc1C	-7	0	-19	0	nt	nt
CCOC(=O)N1CCN(S(=O)(=O)c2c(C)cc(C)cc2C)CC1	-8	-1	17	1	nt	nt
Cc1cc(N2CCN(c3ccccc3)CC2)n2nnnc2n1	2	0	nt	nt	nt	nt
O=C(CC1NC(=O)NC1=O)Nc1ccc(Cl)cc1 (configuration not stated)	-6	-1	3	-4	nt	nt
CCOC(=O)c1c(NC(=O)C2=C(C)NC(=S)NC2c2ccc(CC)cc2)sc(C)c1C (configuration not stated)	-2	9.5*	nt	nt	4	4
Cc1ccc(CNc2ncccc2-c2nc3cc(Cl)ccc3o2)cc1	8	-2	12	-6	nt	nt
CCCCc1cc(O)c(CCCC)c(O)c1	-27	9.8*	15	-2	12*	27*
Cc1ccc(C(=O)N[C@H](C(=O)OCc2cc(=O)oc3cc(C)ccc23)C(C)C)cc1	3	-1	nt	nt	nt	nt
O=C(CSc1nnc(-c2ccccc2)n1Cc1ccco1)NCc1ccc2c(c1)OCO2	16	-2	-13	-1	nt	nt
COc1cc2nc(/C=C/c3cc(OC)c(OC)c(OC)c3)sc2cc1SC	-4	14*	nt	nt	6	9.0*
COc1ccc(C2=NOC(C(=O)NCc3ccc(F)cc3)C2)cc1OC (configuration not stated)	8	10	-14	2	1	-1
